Compounds with a hit are over-represented: about 5.7% of the library has one in this group of screens.
ssDAF-12 act – S. stercoralis DAF-12 activation, primary screen | hit rate 1% among 370,000 | activation, % at 6.8 µM | HEK293 ssDAF-12/GRIP1 lit1-tk-luc reporter, luminescence; % of 3 µM dafachronic acid response | AID 652126;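 active = activation above the mean over all tested compounds plus 3 SD, cut at about 0.9% in these data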;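 note: 0% = DMSO-only wells and 100% = 3 µM delta7-dafachronic acid wells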
hcDAF-12 act – H. contortus DAF-12 activation, primary screen; AID 652067; hit rate 1.4% among 370,000; HEK293 hcDAF-12 lit1-tk-luc reporter, luminescence; 0% DMSO, 100% Δ7-dafachronic acid; activation, % at 6.8 µM;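 active = activation above the mean of all tested compounds plus 3 SD, cut at about 5.5% in these data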;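 note: 100% = response to 3 µM Δ7-dafachronic acid high control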
DAX1 inh-1 – NR0B1 (DAX1) inhibition | HEK293 Gal4-DAX1 luciferase reporter, luminescence | inhibition, % at 6.75 µM | AID 504766 | P51843 | hit rate 0.99% among 340,000;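 active = inhibition above the mean over all tested compounds plus 3 SD, cut at about 4.2% in these data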;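 note: 0% = DAX1-transfected cells with DMSO and 100% = empty-vector control cells with DMSO; inhibition shows as a rise in luminescence from relieved DAX1 repression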
AHR act – activators of human aryl hydrocarbon receptor; P35869; AHR-responsive luciferase reporter cells, luminescence; activation, % at 5 µM; hit rate 2.5% among 320,000; in the data active = activation above about 47%;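 note: 0% = vehicle wells and 100% = reference agonist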
DAX1 inh-2 – DAX1 (NR0B1) inhibition, primary screen; HEK293T StAR-luciferase reporter, SF-1/DAX-1 repression relief; hit rate 1.1% among 370,000; inhibition, % at 6.8 µM;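 active = inhibition above the mean over all tested compounds plus 3 SD, cut at about 3.6% in these data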;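 note: 0% = DAX-1 cells with DMSO and 100% = cells lacking DAX-1 with DMSO; higher inhibition means more luminescence from relief of DAX-1 repression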
hgDAF12 agonist – activates the H. glycines DAF-12 receptor ligand-binding domain. HEK293 GAL4-hgDAF12 UAS-luciferase reporter, agonist luminescence; normalized to butyrate control. activation, % at 6.8 µM. hit rate 1.8% among 370,000;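 active = activation above a cutoff set at the mean of all screened compounds plus 3 SD, cut at about 10% in these data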;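 note: 0% = DMSO wells and 100% = sodium butyrate wells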
DAX1 conf – confirmation of human DAX1 (NR0B1) inhibitors; shares compounds with DAX1 inh-2; HEK293T StAR-promoter luciferase reporter, SF-1/DAX-1 repression; inhibition, % at 6.8 µM; hit rate 87% among 2,400; AID 652134;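 active = inhibition above the average of every tested compound plus 3 SD, cut at about 3.8% in these data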;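 note: 0% = DAX-1 cells with DMSO and 100% = no DAX-1 control cells with DMSO; active compounds raise luminescence by relieving repression of the StAR reporter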
SF1 mutant ctr – counter-screen for DAX1 inhibitors: nonselective inhibitors with SF-1 AF2 mutant. shares compounds with DAX1 inh-2. inhibition, % at 6.8 µM. hit rate 78% among 2,400. HEK293 StAR-luciferase, luminescence. AID 652136;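 active = inhibition above the mean of all tested compounds plus 3 SD, cut at about 3% in these data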;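 note: 0% = DAX-1 transfected cells with DMSO and 100% = cells without DAX-1 with DMSO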
* marks the source's active call; other numbers are inactive results.

For O=C(NCCCN1CCN(c2cccc(Cl)c2)CC1)c1nc(-c2ccncc2)no1 the results were ssDAF-12 act -1.5, hcDAF-12 act -3.9, DAX1 inh-1 -0.6, AHR act 5.8, DAX1 inh-2 -0.9 and hgDAF12 agonist -1.0.
`CC1CCc2sc(C(=O)NC(C)C3CCCO3)cc2C1` (stereo not drawn) gave ssDAF-12 act 0.0, hcDAF-12 act -0.5, DAX1 inh-1 -0.3, AHR act 25.9, DAX1 inh-2 5.3*, hgDAF12 agonist 5.7, DAX1 conf 4.3* and SF1 mutant ctr 2.0.
O=C(Nc1nnc(-c2ccccc2)s1)c1ccccc1F was read as ssDAF-12 act 0.1, hcDAF-12 act 3.0, DAX1 inh-1 3.1, AHR act 6.1, DAX1 inh-2 5.5*, hgDAF12 agonist 10.6*, DAX1 conf 7.7* and SF1 mutant ctr 5.2*.
For COC(=O)c1ccc(/C=N/NC(=O)CNc2cccc(C)c2)cc1 the results were ssDAF-12 act -1.4, hcDAF-12 act -0.4, AHR act 10.5, DAX1 inh-2 -0.4 and hgDAF12 agonist -2.1.
Screening O=c1oc2cc(O)ccc2cc1-c1nc2ccccc2o1 returned ssDAF-12 act 0.1, hcDAF-12 act 2.5, DAX1 inh-2 5.4*, hgDAF12 agonist 8.8, DAX1 conf 6.4* and SF1 mutant ctr 3.3*.
Screening O=S1(=O)c2ccc(N3CCCC3)cc2Oc2ccccc2CN1Cc1cn(Cc2ccc(F)cc2)nn1 returned ssDAF-12 act -0.9, hcDAF-12 act -2.0, DAX1 inh-2 -1.3 and hgDAF12 agonist -3.6.
`C/C(=N\Nc1ccccn1)c1ccc(S(=O)(=O)NCc2ccco2)cc1` gave ssDAF-12 act -1.8, hcDAF-12 act -0.1, DAX1 inh-1 -1.2, AHR act 18.2, DAX1 inh-2 -0.7 and hgDAF12 agonist 0.0.
`Cc1ccc(-n2c(C)cc(C(=O)COc3c(CO)cc(F)cc3CO)c2C)cc1C` gave ssDAF-12 act -2.0, hcDAF-12 act -5.0, DAX1 inh-1 -3.7, AHR act -0.6, DAX1 inh-2 -1.3 and hgDAF12 agonist -3.0.
`CN1CCN(c2ccc(NC(=O)c3ccco3)cc2Cl)CC1` gave ssDAF-12 act 0.1, hcDAF-12 act 5.9*, DAX1 inh-1 0.5, AHR act 4.3, DAX1 inh-2 14.9*, hgDAF12 agonist 10.4, DAX1 conf 11.9* and SF1 mutant ctr 5.2*.
`COc1ccc(NC(=O)c2cccs2)cc1` gave ssDAF-12 act -0.8, hcDAF-12 act 0.5, DAX1 inh-1 0.0, AHR act 1.4, DAX1 inh-2 1.1 and hgDAF12 agonist 9.3.
For CSc1ccc(CC(=O)N2CCC(n3nccc3NC(=O)C3CC3)CC2)cc1 the results were ssDAF-12 act 0.4, hcDAF-12 act 1.4, DAX1 inh-1 0.4, AHR act 7.6, DAX1 inh-2 6.0*, hgDAF12 agonist 12.3*, DAX1 conf 2.1 and SF1 mutant ctr 2.6.
`O=C(c1ccc2nc(Cc3ccccc3F)oc2c1)N1CC[C@H](O)C1` gave ssDAF-12 act -0.6, hcDAF-12 act 3.5, DAX1 inh-1 0.3, AHR act 5.8, DAX1 inh-2 6.2*, hgDAF12 agonist 5.5, DAX1 conf 5.9* and SF1 mutant ctr 1.3.
For Cc1ccnc(NC(=O)CCNC(=O)c2ccccc2Cl)c1 the results were ssDAF-12 act -0.3, hcDAF-12 act 3.5, DAX1 inh-1 1.8, AHR act 2.4, DAX1 inh-2 5.0*, hgDAF12 agonist 5.5, DAX1 conf 8.5* and SF1 mutant ctr 5.6*.
For O=C(CSc1nc2ccccc2[nH]1)NN=Cc1ccccc1C(=O)O the results were ssDAF-12 act 0.2, hcDAF-12 act 5.9*, DAX1 inh-2 5.5*, hgDAF12 agonist 9.5, DAX1 conf 12.0* and SF1 mutant ctr 7.8*.
For COc1cccc(C(=O)NN2C(=S)N(c3ccccc3)C(=O)C2CC(N)=O)c1 (stereo not drawn) the results were ssDAF-12 act -0.2, hcDAF-12 act 2.2, DAX1 inh-1 3.6, AHR act -1.3, DAX1 inh-2 0.6 and hgDAF12 agonist 7.4.
`O=C(NN=C1CCC(=NNC(=O)c2ccccn2)CC1)c1ccccn1` gave ssDAF-12 act 0.5, hcDAF-12 act 5.5, DAX1 inh-1 0.2, DAX1 inh-2 5.7*, hgDAF12 agonist 16.9*, DAX1 conf 1.2 and SF1 mutant ctr 0.7.
Screening Cc1nc2cc(NC(=O)c3ccco3)ccc2n1C returned ssDAF-12 act 0.3, hcDAF-12 act 1.8, DAX1 inh-1 -0.1, AHR act 9.2, DAX1 inh-2 7.7*, hgDAF12 agonist 12.2*, DAX1 conf 11.4* and SF1 mutant ctr 7.4*.
Screening O=C(Nc1nc(-c2ccccc2)c(-c2ccccc2)s1)c1ccc(S(=O)(=O)N2CCCCC2)cc1 returned ssDAF-12 act -1.3, hcDAF-12 act -0.9, DAX1 inh-1 -0.6, AHR act -0.5, DAX1 inh-2 -0.1 and hgDAF12 agonist 1.1.
For COc1cccc(CC(=O)N2CCC(n3nccc3NC(=O)C3CC3)CC2)c1 the results were ssDAF-12 act -1.0, hcDAF-12 act 1.1, DAX1 inh-1 -0.2, DAX1 inh-2 1.9 and hgDAF12 agonist -0.1.
`COC(=O)C1=C(C)N(C)C(=NCc2ccc3c(c2)OCO3)NC1c1ccc(Cl)cc1` (stereo not drawn) gave ssDAF-12 act -1.1, hcDAF-12 act -1.5, DAX1 inh-2 0.4 and hgDAF12 agonist -1.5.
Screening O=C(NC1CCCC1)c1cc(-c2ccc(Cl)cc2)on1 returned ssDAF-12 act 0.2, hcDAF-12 act 5.1, DAX1 inh-1 3.3, AHR act -2.4, DAX1 inh-2 1.4 and hgDAF12 agonist 7.2.
Screening O=C(Nc1ccccc1F)c1ccc(C(=O)c2ccccc2)cc1 returned ssDAF-12 act -1.0, hcDAF-12 act 2.8, DAX1 inh-1 0.9, AHR act 3.5, DAX1 inh-2 4.7*, hgDAF12 agonist 11.7*, DAX1 conf 7.0* and SF1 mutant ctr 4.4*.
COc1ccccc1N1CCN(S(=O)(=O)c2c(C(=O)N3CCOCC3)c(C)n(C)c2C)CC1 was read as ssDAF-12 act -1.4, hcDAF-12 act 0.9, DAX1 inh-1 1.1, AHR act 0.7, DAX1 inh-2 0.5 and hgDAF12 agonist 0.3.
